Assay outcomes: PubChem BioAssay, National Center for Advancing Translational Sciences (NCATS)
Sampled rows, rich in hits. Any-hit rate of the full collection: about 3.3%.
TbPYK inhibitor – inhibitors of Trypanosoma brucei pyruvate kinase | TbPYK enzyme, Kinase-Glo Plus ATP luminescence, 45 min | Q57TT1 | AID 624173 | actives 0.12% (n = 410,000) | Potency, µM (highest dose often 76.8 µM), most hits filed as inhibitors; also: nearly all actives have a fitted effect of over 50% in size
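Quantitative HTS: titrated library compounds versus trypanosomal pyruvate kinase in TEA buffer (pH 7.2) containing KCl, MgCl2, BSA and Tween-20. Reactions were initiated with ADP, 130 uM final. Kinase-Glo Plus luminescence was read after 45 min at RT.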
AmpC no deterg – inhibitors of E. coli AmpC beta-lactamase without detergent; P00811; AmpC nitrocefin hydrolysis, absorbance 480 nm, 0.0001% Triton; Potency, µM (highest dose often 57.1 µM), actives largely listed as inhibitors; actives 0.52% (n = 330,000); AID 485341; also: nearly all actives have a fitted effect of over 20% in size
Target sequence (P00811 whole entry, looked up): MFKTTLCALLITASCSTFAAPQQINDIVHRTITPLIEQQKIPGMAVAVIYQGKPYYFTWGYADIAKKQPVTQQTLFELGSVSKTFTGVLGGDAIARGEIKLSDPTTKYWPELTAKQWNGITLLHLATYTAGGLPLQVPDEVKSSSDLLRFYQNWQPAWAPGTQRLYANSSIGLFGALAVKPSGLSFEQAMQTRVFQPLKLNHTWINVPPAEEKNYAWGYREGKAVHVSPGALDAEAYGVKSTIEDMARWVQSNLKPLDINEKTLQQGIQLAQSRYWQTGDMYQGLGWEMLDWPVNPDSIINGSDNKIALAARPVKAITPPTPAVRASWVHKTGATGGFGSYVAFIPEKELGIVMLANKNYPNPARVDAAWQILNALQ
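20 mM phosphate pH 7.0 + 0.01% (detergent screen) or 0.0001% Triton X-100; 5.3 nM AmpC reagent; cpd preinc 15 min RT; nitrocefin (800 uM stock) to start; A480 q20 s × 4 min; Activity was normalised to no-enzyme and no-compound control wells.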
Sm TGR inh – S. mansoni TGR enzyme inhibition; purified TGR, DTNB reduction, TNB absorbance 405 nm; Potency, µM (top dose mostly 114 µM), actives largely listed as inhibitors; AID 485364; actives 3% (n = 360,000); Q962Y6; also: nearly all actives have a fitted effect of over 60% in size
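First, TGR (20 nM dispensed) and NADPH were mixed with compound. Second, a 15 min room-temperature incubation followed. Third, further NADPH and then DTNB were added to start the reaction. Finally, TNB absorbance was monitored kinetically.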
SARS PLpro yeast – blocks SARS-CoV papain-like protease in a yeast assay; S. cerevisiae expressing SARS-CoV PLpro, growth rescue; AID 485353; Potency, µM (doses to about 32.9 µM), hits mostly activators; actives 0.19% (n = 330,000); calls by dose curve; also: nearly all actives have a fitted effect of over 55% in size
RE007 growth inh – less growth of the S. pombe RE007 Vpr strain. Potency, µM (series often up to 92.2 µM), actives largely listed as inhibitors. AID 651644. S. pombe RE007 Vpr strain, BacTiter-Glo ATP luminescence, 24 h. actives 0.21% (n = 360,000); active = well fitted falling curve with a large enough effect; inconclusive = small, poorly fitted or top-dose-only effect; inactive = no such curve, though single readings can be large or run the other way; also: nearly all actives have a fitted effect of over 50% in size
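Fission yeast RE007 carrying one integrated HIV-1 vpr copy, seeded at OD 0.01 in PMG+AL medium with 23 nL pinned compound. Grown 24 h at 30 degrees; viability read by BacTiter-Glo luminescence after 5 min.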
AmpC inh detg – AmpC beta-lactamase inhibition with detergent present; AmpC hydrolysis of nitrocefin, absorbance 480 nm, 0.01% Triton; Potency, µM (highest dose often 114 µM), hits mostly inhibitors; actives 0.041% (n = 370,000); AID 485294; also: nearly all actives have a fitted effect of over 25% in size
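AmpC (5.3 nM in the dispensed reagent) in 20 mM phosphate pH 7.0 with 0.01% (detergent screen) or 0.0001% Triton X-100 was preincubated with compounds for 15 min at room temperature. Nitrocefin was then added from an 800 uM solution, and hydrolysis was followed at 480 nm.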
Numbers stand for hits; [ ] = remark or other dose. Unless noted, calls follow the shape of the dose curve; as a rule, active = well fitted curve in the direction sought with a large enough effect; inconclusive = small, poorly fitted or top-dose-only effect, or another doubt; inactive = no such curve, though single readings can be large; an effect the other way counts as inactive or inconclusive.

What do the screens show for `CCCn1c(SCC(=O)N2c3ccccc3Sc3ccccc32)nc2c1c(=O)n(C)c(=O)n2C`?
TbPYK inhibitor: inactive; AmpC no deterg: inactive; Sm TGR inh: inactive; SARS PLpro yeast: inactive; RE007 growth inh: inactive; AmpC inh detg: inactive

How did COc1ccc(C(C)=O)cc1CSc1nc(NCc2ccccc2)c2ccccc2n1 do in these assays?
TbPYK inhibitor: inactive; Sm TGR inh: inactive; AmpC inh detg: inactive

How did CC(C)c1nnc(NC(=O)c2nc(S(=O)(=O)Cc3ccccc3)ncc2Cl)s1 do in these assays?
TbPYK inhibitor: inactive; AmpC no deterg: inactive; Sm TGR inh: 39.8µM; SARS PLpro yeast: inactive; RE007 growth inh: inactive; AmpC inh detg: inconclusive

How did CC(C)(C)c1ccc(COn2c(=O)c(-c3ccco3)[n+]([O-])c3ccccc32)cc1 do in these assays?
AmpC no deterg: inactive; Sm TGR inh: 18µM; SARS PLpro yeast: inactive; RE007 growth inh: inactive[3.69 µM]; AmpC inh detg: inactive

Results for CC(C)(C)C1CCc2sc(-c3nnc(CCl)o3)cc2C1 (stereo not drawn) ?
TbPYK inhibitor: inactive; AmpC no deterg: inactive[11.4 µM]; Sm TGR inh: inconclusive; SARS PLpro yeast: inactive; RE007 growth inh: inactive; AmpC inh detg: inactive

Results for O=C(CSc1nnc(CNC(=O)c2cccc(F)c2)n1-c1ccccc1)Nc1ccccc1F ?
TbPYK inhibitor: inactive; Sm TGR inh: inactive; AmpC inh detg: inactive

How did Cc1ccc(-c2nc(CS(=O)(=O)CC(=O)N3CCN(C)CC3)c(C)o2)cc1 do in these assays?
TbPYK inhibitor: inactive; AmpC no deterg: inactive; Sm TGR inh: inactive; SARS PLpro yeast: inactive; RE007 growth inh: inactive; AmpC inh detg: inactive

What do the screens show for `COc1ccc(NC(=O)C2CC(=O)n3cnnc3S2)cc1` (stereo not drawn)?
TbPYK inhibitor: inactive; AmpC no deterg: inactive; Sm TGR inh: 0.28µM; SARS PLpro yeast: inactive; RE007 growth inh: inconclusive; AmpC inh detg: inactive

What do the screens show for `CCOC(=O)c1[nH]c2ccc(OC)cc2c1NC(=O)c1nonc1C`?
TbPYK inhibitor: inactive; AmpC no deterg: inactive; Sm TGR inh: inactive; SARS PLpro yeast: inactive; RE007 growth inh: inactive; AmpC inh detg: inconclusive

How did CC(C)Nc1cccnc1N1CCN(C(=O)c2cc3cc(NS(C)(=O)=O)ccc3[nH]2)CC1 do in these assays?
TbPYK inhibitor: inactive

What do the screens show for `O=C(Nc1ccc(Cl)cc1)[C@@H]1[C@@H]2C(=O)N(c3ccc4ccccc4c3)C(=O)[C@@H]2[C@H]2C=CC=NN21`?
TbPYK inhibitor: inactive; AmpC no deterg: inactive; Sm TGR inh: inconclusive; SARS PLpro yeast: inactive; RE007 growth inh: inactive; AmpC inh detg: inactive

What do the screens show for `CN(C(=O)CC1C(=O)NCCN1CC(c1ccccc1)c1ccccc1)C(C1CC1)C1CC1` (stereo not drawn)?
TbPYK inhibitor: inactive; AmpC no deterg: inactive; Sm TGR inh: 44.7µM; SARS PLpro yeast: inactive; RE007 growth inh: inactive; AmpC inh detg: inactive

What do the screens show for `CC(=O)c1ccc(NC(=S)NC(NC(=O)c2ccco2)C(Cl)(Cl)Cl)cc1` (stereo not drawn)?
TbPYK inhibitor: inactive; AmpC no deterg: 13µM; Sm TGR inh: inconclusive; SARS PLpro yeast: inactive; RE007 growth inh: inactive; AmpC inh detg: inactive

How did O=C(CCl)Nc1ccccc1Sc1ccccc1 do in these assays?
TbPYK inhibitor: inactive; AmpC no deterg: inactive; Sm TGR inh: inconclusive; SARS PLpro yeast: 12.6µM; RE007 growth inh: inactive; AmpC inh detg: inactive

How did Cc1cccc(C)c1NC(=O)/C(=C/c1ccco1)c1ccccc1 do in these assays?
TbPYK inhibitor: inactive; AmpC no deterg: inactive; Sm TGR inh: 32µM; SARS PLpro yeast: inactive; RE007 growth inh: inactive; AmpC inh detg: inactive

Results for COc1ccc(C(=O)OCn2nnc3ccccc3c2=O)cc1OC ?
TbPYK inhibitor: inactive; AmpC no deterg: inactive; Sm TGR inh: inactive; SARS PLpro yeast: inactive; RE007 growth inh: inactive; AmpC inh detg: inactive

How did CCOc1ccc(CCNC(=O)c2cn(-c3ccc(OC)cc3)c(=O)c3ccccc23)cc1OCC do in these assays?
TbPYK inhibitor: inactive; Sm TGR inh: inactive; AmpC inh detg: inactive

What do the screens show for `CCc1ccc(NC(=O)N(Cc2cn(CC)c3ccccc23)C2CCCCC2)cc1`?
TbPYK inhibitor: inactive; Sm TGR inh: inactive; AmpC inh detg: inactive

How did Cc1cc(C)c(S(=O)(=O)/N=C2/C=C(SCC(=O)O)C(=O)c3ccccc32)cc1C do in these assays?
TbPYK inhibitor: inconclusive; AmpC no deterg: 15.8µM; Sm TGR inh: 3.55µM; SARS PLpro yeast: inactive; RE007 growth inh: inconclusive; AmpC inh detg: inactive

What do the screens show for `CCCCCOc1ccc(C2SC(=O)NC2=O)cc1OCC` (stereo not drawn)?
TbPYK inhibitor: inactive

What do the screens show for `CCCCOc1ccc(CNC(=O)c2cccc(NC(=O)N3CCSc4ncccc43)c2)cc1`?
TbPYK inhibitor: inactive[15.4 µM]; Sm TGR inh: inactive; AmpC inh detg: inactive

What do the screens show for `CCOC(=O)c1c(CSc2ccccc2)n(C)c2ccc(O)c(CN3CCN(C)CC3)c12`?
TbPYK inhibitor: inactive; AmpC no deterg: inactive; Sm TGR inh: 17.8µM; SARS PLpro yeast: inactive; RE007 growth inh: inactive; AmpC inh detg: inactive

How did CC1(C)Cc2c(c(-c3ccco3)nc3sc4c(NCCN5CCOCC5)ncnc4c23)CO1 do in these assays?
TbPYK inhibitor: inactive; AmpC no deterg: inactive; Sm TGR inh: 40µM; SARS PLpro yeast: inactive; RE007 growth inh: inactive; AmpC inh detg: inactive

How did O=C(c1ccco1)c1nnn(Cc2ccccc2)c1-c1ccccc1 do in these assays?
TbPYK inhibitor: inactive; Sm TGR inh: 32µM; RE007 growth inh: inactive; AmpC inh detg: inactive

How did Cc1ccc(NC(=O)c2nc(S(=O)(=O)Cc3ccccc3C)ncc2Cl)cc1C do in these assays?
TbPYK inhibitor: inactive; AmpC no deterg: inactive; Sm TGR inh: 11.2µM; SARS PLpro yeast: inactive; RE007 growth inh: inactive; AmpC inh detg: inactive

What do the screens show for `Cc1ccc(N)cc1C`?
TbPYK inhibitor: inactive; RE007 growth inh: inactive

How did Oc1ccccc1 do in these assays?
TbPYK inhibitor: inactive

How did O=C(O)CSC1CC(=O)N(c2ccc(Cl)c(Cl)c2)C1=O (stereo not drawn) do in these assays?
TbPYK inhibitor: inactive; AmpC no deterg: inactive; Sm TGR inh: 18µM; SARS PLpro yeast: inactive; RE007 growth inh: 11µM; AmpC inh detg: inconclusive

What do the screens show for `O=C1NN=C(CSc2n[nH]c(=S)s2)CS1`?
TbPYK inhibitor: inactive; AmpC no deterg: inactive; Sm TGR inh: 39.8µM; SARS PLpro yeast: inactive; RE007 growth inh: inactive; AmpC inh detg: inactive
